Source: PubChem BioAssay (NCATS)
Values joined by “and” are separate entries in the source; they are usually repeats but may differ in a detail not shown here. Equal entries are not always repeated. Results filed as inconclusive are left out. More than one record can exist for a structure, and the calls need not agree. Active and inactive are the calls of the source. Unless noted, calls come from the whole dose curve; as a rule, active = well fitted curve in the direction sought with a large enough effect; inconclusive = small, poorly fitted or top-dose-only effect, or another doubt; inactive = no such curve, though single readings can be large; an effect the other way counts as inactive or inconclusive.

Experiments:
[1] = test system: Zika virus NS2B-NS3 protease; test: Primary screen GU AMC qHTS for Zika virus inhibitors (AID 1347154);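 note: 0% = no-inhibitor control and -100% = no-enzyme control; nearly all actives have a fitted effect of over 70% in size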
Summary of the method: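 Unlinked Zika NS2B hydrophilic domain/NS3 protease domain noncovalent complex (25 nM final) in 10 mM Tris-HCl pH 8.0, 0.01% Tween 20, with AMC peptide substrate. Fluorescence (ex 340, em 450 nm) change over 15 min, room temperature; percent inhibition fitted to 4-parameter Hill equation.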

[2] = Counterscreen qHTS for small molecule stabilizers of the endoplasmic reticulum resident proteome: GLuc-NoTag assay (AID 1508627);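 note: 0% = thapsigargin alone and -100% = DMSO vehicle control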
Summary of the method: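 Secreted GLuc lacking the SERCaMP modification is measured in SH-SY5Y cells exposed to compound for 19 h and then to thapsigargin (100 nM, 4 h) to deplete ER calcium; hits retested at 11 concentrations, up to 76.6 uM.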

[3] = Confirmatory qHTS for small molecule stabilizers of the endoplasmic reticulum resident proteome: Secreted ER Calcium Modulated Protein (SERCaMP) assay (AID 1508628); note: nearly all actives have a fitted effect of over 40% in size; note: potency is the fitted concentration of half-maximal effect
Summary of the method: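 GLuc-SERCaMP-expressing SH-SY5Y cells, pretreated 16 h with compound, are challenged with thapsigargin to empty ER calcium stores; after 4 h, coelenterazine is added directly to the medium and luminescence is imaged.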

[4] = Primary qHTS for inhibitors of nuclear receptor binding SET domain protein 2 (NSD2) in an RCH-ACV wild type WT cells (2C) (AID 1645877); note: % is set by controls: 0 for no effect and ±100 for the full control effect; nearly all actives have a fitted effect of over 70% in size
[5] = target: Cytochrome P450 1A2 (Homo sapiens) (UniProt P05177); test: p450-cyp1a2 (AID 410; calls by dose curve; note: potency is the fitted concentration of half-maximal effect;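 for activity change, negative = inhibition: -100% = full effect of reference inhibitor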)
Cytochrome P450 1A2 (Homo sapiens), sequence (P05177 whole entry, looked up): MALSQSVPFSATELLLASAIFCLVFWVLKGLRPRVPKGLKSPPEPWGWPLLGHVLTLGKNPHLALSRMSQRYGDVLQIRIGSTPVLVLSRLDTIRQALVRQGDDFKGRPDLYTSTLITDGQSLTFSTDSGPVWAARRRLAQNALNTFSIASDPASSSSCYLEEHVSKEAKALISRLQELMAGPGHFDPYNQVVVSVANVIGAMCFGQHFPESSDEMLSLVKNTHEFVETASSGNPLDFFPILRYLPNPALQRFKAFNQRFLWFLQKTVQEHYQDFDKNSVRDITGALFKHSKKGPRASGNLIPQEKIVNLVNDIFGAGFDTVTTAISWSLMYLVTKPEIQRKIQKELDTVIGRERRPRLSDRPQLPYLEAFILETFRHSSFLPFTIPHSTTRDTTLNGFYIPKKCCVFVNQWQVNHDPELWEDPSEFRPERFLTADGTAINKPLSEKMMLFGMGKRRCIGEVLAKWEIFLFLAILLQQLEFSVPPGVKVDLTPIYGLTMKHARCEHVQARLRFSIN
Summary of the method: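 Read-out is luminescence from luciferin produced by CYP1A2 demethylation of Luciferin-ME (100uM, at Km). Detection reagent stopped the 60 min NADPH-dependent reaction; signals were normalized to 57 uM furafylline.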

[6] = target: Glucocorticoid receptor (Homo sapiens) (UniProt P04150); test: GR-GFP Redistribution (AID 450;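 active = compounds whose dose series gives a full or clear partial fitted curve of increased nuclear translocation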; note: potency is the fitted concentration of half-maximal effect); conditions: U2OS GR-GFP nuclear translocation, laser cytometry, 2 h
Glucocorticoid receptor (Homo sapiens), sequence (P04150 whole entry, looked up, the tested form may be a part): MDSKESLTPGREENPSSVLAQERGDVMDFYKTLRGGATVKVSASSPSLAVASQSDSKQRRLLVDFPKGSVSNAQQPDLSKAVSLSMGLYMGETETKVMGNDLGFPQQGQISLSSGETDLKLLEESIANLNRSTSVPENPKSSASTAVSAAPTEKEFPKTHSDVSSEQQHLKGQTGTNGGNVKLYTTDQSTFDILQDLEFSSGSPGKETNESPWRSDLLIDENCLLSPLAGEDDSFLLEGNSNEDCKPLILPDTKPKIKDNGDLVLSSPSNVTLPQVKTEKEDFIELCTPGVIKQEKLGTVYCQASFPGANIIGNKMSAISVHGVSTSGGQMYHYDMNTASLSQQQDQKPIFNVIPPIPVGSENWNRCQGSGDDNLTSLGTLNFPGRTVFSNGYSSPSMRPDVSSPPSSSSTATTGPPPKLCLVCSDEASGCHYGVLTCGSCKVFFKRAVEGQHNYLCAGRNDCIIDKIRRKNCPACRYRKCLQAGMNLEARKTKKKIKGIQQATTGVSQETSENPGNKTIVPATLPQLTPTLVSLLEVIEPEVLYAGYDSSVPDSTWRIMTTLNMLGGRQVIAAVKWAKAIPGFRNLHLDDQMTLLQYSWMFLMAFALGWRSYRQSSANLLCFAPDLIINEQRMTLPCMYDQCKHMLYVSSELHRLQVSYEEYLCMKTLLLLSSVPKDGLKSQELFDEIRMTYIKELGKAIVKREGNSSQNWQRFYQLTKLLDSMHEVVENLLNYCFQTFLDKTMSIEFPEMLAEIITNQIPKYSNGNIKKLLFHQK

[7] = target: Glucocorticoid receptor (Homo sapiens) (UniProt P04150); test: GR-EFC Redistribution (AID 451; calls by dose curve; note: potency is the fitted concentration of half-maximal effect); conditions: CHO-K1 GR-EFC translocation, beta-gal luminescence, 2 h
Summary of the method: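 CHO-K1 cells stably expressing nuclear-localized β-gal enzyme acceptor and GR fused C-terminally to the enzyme donor fragment; ligand-driven nuclear translocation restores β-gal by complementation. Compounds titrated up to 46 uM final, 2 h at 37 °C; luminescence read.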

[8] = target: Mitogen-activated protein kinase 10 (Mus musculus) (UniProt Q61831); test: JNK3 AlphaScreen Assay (AID 530; active = well fitted curve in either direction with a large enough effect, not every such curve was filed as active;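 note: kinase came from lysate of stimulated human HepG2 cells; signal reports phosphorylation of biotinylated GST-cJun 1-79 at Ser73 with 10 µM ATP; % is set by controls: 0 for no effect and ±100 for the full control effect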)
Summary of the method: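 Biotinylated GST-cJun(1-79) served as substrate for JNK3 in HepG2 lysates stimulated with IL-1beta and TNF-alpha. ATP was 10 uM final, pH 7.6. Ser73 phosphorylation was quantified by AlphaScreen (680 nm excitation).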

[9] = target: Cytochrome P450 2C9 (Homo sapiens) (UniProt P11712); test: qHTS Assay for Inhibitors and Substrates of Cytochrome P450 2C9 (AID 883); note: potency is the fitted concentration of half-maximal effect; nearly all actives have a fitted effect of over 60% in size
Summary of the method: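 Human CYP2C9 (10nM) hydroxylated Luciferin-H (100uM, at its KM) to luciferin in 25mM KPO4. Compound was preincubated 10 min at 37C, then NADPH regeneration started a 60 min reaction at 37C. Luminescence was read after detection reagent, normalized to 57uM sulphaphenazole.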

[10] = target: Cytochrome P450 2C19 (Homo sapiens) (UniProt P33261); test: qHTS Assay for Inhibitors and Substrates of Cytochrome P450 2C19 (AID 899); note: potency is the fitted concentration of half-maximal effect; nearly all actives have a fitted effect of over 60% in size
Summary of the method: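 Human CYP2C19 (5nM) with Luciferin-H EGE at 10uM (its KM) in 50mM KPO4 was preincubated with compound for 10 min at 37C. NADPH regeneration started a 60 min 37C reaction. Luciferin was read by luminescence, normalized to 57uM ketoconazole.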

[11] = target: Ubiquitin carboxyl-terminal hydrolase 1 (Homo sapiens) (UniProt O94782); test: Inhibitors of USP1/UAF1: Pilot qHTS (AID 504865);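 note: rhodamine fluorescence freed from ubiquitin-rhodamine substrate followed over time; top concentration of the series differs between compounds; % is set by controls: 0 for no effect and ±100 for the full control effect; nearly all actives have a fitted effect of over 35% in size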
Summary of the method: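 Enzyme-free wells gave the negative control, while test wells held 1nM USP1/UAF1 preincubated with compound for 15 min at room temperature. Ub-Rho at 150nM final started the reaction, and fluorescence at 480/540 nm was recorded kinetically.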

[12] = target: DNA dC->dU-editing enzyme APOBEC-3G (Homo sapiens) (UniProt Q9HC16); test: qHTS for inhibitors of Vif-A3G interactions: Validation (AID 588379); note: 0% is about no effect
DNA dC->dU-editing enzyme APOBEC-3G (Homo sapiens), sequence (Q9HC16 whole entry, looked up): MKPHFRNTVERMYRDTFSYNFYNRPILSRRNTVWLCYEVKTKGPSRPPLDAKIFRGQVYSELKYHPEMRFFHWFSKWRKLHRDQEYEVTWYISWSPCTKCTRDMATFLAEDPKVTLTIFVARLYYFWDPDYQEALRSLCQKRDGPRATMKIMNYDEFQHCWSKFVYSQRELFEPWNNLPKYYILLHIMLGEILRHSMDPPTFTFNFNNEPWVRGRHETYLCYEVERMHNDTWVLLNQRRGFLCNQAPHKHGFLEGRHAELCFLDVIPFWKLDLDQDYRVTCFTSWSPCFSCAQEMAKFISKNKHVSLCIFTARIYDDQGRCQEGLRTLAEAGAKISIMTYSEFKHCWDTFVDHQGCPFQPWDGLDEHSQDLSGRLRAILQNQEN
Summary of the method: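 Yellow fluorescence (Ex 488, Em 500-530) of Vif-coexpressing HeLa A3G-eYFP cells, scanned by Acumen cytometer, reports blocked A3G degradation. Cells plated at 700/well overnight at 37 deg C before compound addition, then a further overnight compound incubation at 37 deg C.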

[13] = AP1 Signaling Pathway (AID 357; active = well fitted curve in either direction with a large enough effect, not every such curve was filed as active;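 note: ME-180 reporter cells stimulated with EGF at its EC50 level; % is set by controls: 0 for no effect and ±100 for the full control effect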); conditions: ME-180 AP-1-bla reporter, EGF-induced, beta-lactamase ratio, 5 h; at 38 µM (top of the series)
Summary of the method: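 First, ME-180 AP-1-bla cells were cultured overnight at 37 °C in low-serum Opti-MEM. Next, titrated compounds with EC50 EGF were incubated 5 hours. Finally, CCF4 was added for 2.5 hours and the 460/530 nm ratio recorded.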

[14] = NFAT Signaling Pathway (AID 444; active = well fitted curve in either direction with a large enough effect, not every such curve was filed as active;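 note: carbachol stimulus at about its EC50 of 1 µM final; % is set by controls: 0 for no effect and ±100 for the full control effect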); conditions: Jurkat NFAT-bla M1, carbachol, beta-lactamase ratio, 5 h
Summary of the method: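 Jurkat cells carrying an NFAT-driven β-lactamase reporter and co-transfected muscarinic M1 receptor were treated with compound plus carbachol (1 uM final, an EC50 level) for 5 h at 37 °C. CCF4 loading followed for 1 h at RT; 460/530 nm ratio gave %activity.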

[15] = target: 3',5'-cyclic-AMP phosphodiesterase 4B (Homo sapiens) (UniProt Q07343); test: qHTS Assay for Inhibitors of PDE-IV (AID 607; active = well fitted activation curve with a large enough effect in the main read-out, with a control signal flat, not every such curve was filed as active; note: % of control where 0% means no effect)
3',5'-cyclic-AMP phosphodiesterase 4B (Homo sapiens), sequence (Q07343 whole entry, looked up): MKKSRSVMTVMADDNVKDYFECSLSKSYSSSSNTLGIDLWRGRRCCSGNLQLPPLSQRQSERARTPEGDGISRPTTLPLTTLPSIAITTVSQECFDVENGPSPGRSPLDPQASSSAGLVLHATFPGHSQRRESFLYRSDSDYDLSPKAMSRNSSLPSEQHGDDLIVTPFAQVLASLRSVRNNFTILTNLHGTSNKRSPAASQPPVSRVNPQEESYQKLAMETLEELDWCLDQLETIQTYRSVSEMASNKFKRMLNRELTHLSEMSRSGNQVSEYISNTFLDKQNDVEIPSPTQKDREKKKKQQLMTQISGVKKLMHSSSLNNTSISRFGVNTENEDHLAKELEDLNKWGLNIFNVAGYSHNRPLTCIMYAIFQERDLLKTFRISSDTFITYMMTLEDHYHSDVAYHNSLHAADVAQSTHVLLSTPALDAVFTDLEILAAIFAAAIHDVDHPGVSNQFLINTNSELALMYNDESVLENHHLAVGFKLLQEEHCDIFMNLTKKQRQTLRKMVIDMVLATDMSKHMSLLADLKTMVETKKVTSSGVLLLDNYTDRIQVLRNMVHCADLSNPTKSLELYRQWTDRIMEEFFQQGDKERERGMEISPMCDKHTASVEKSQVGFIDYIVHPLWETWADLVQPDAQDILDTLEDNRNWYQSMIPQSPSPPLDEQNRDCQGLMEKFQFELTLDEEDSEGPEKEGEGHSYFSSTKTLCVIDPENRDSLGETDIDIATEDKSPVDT
Summary of the method: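 ACTOne HEK293 cells carry a modified cAMP-gated CNG channel and express endogenous PDE4; plated 1000 cells/well, compounds up to 22.9 uM final. Membrane-potential dye fluorescence (ex 535/em 590) was read; parental cells received 10 uM forskolin + 100 uM RO 20-1724.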

[16] = target: Guanine nucleotide-binding protein G(i) subunit alpha-1 (Homo sapiens) (UniProt P63096); test: qHTS Assay for Inhibitors of RGS12 GoLoco Motif Activity (Green Fluorophore) (AID 879);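 note: 0% = labeled peptide with Gαi1 and full inhibition = labeled peptide alone without protein; negative values mean loss of peptide binding seen as reduced polarization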
Guanine nucleotide-binding protein G(i) subunit alpha-1 (Homo sapiens), sequence (P63096 whole entry, looked up): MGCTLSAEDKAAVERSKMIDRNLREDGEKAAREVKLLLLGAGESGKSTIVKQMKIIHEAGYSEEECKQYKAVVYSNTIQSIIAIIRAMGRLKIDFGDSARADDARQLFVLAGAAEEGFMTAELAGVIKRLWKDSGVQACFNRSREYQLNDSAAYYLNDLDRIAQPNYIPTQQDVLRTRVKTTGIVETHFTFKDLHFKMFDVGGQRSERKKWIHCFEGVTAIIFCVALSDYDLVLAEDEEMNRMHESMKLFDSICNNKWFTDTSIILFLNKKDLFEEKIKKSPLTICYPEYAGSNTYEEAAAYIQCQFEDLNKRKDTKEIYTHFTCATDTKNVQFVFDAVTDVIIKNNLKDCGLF
Summary of the method: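 A drop in FITC polarization marked displacement of the FITC-tagged RGS12 GoLoco peptide (10 nM) from Gαi1 (50 nM). Compounds were incubated 10 min at room temperature in Tris pH 7.5 buffer containing 150 mM NaCl, 0.1 mM GDP and 0.05% NP40; unlabeled peptide titration served as control.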

[17] = target: Cytochrome P450 2D6 (Homo sapiens) (UniProt P10635); test: qHTS Assay for Inhibitors and Substrates of Cytochrome P450 2D6 (AID 891); note: potency is the fitted concentration of half-maximal effect; nearly all actives have a fitted effect of over 60% in size
Summary of the method: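 Luminescent read-out of luciferin formed by 5 nM human CYP2D6 demethylating 30 uM Luciferin-ME EGE (Km level) over 60 min at room temperature after NADPH regeneration addition. Data normalized to full inhibition by 1.43 uM quinidine.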

[18] = qHTS Assay for Identification of Small Molecule Agonists for Thrombopoietin (TPO) Signaling Pathway (AID 917); note: % is set by controls: 0 for no effect and ±100 for the full control effect
Summary of the method: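 Human TPO receptor–transfected Ba/F3 cells (murine, IL-3-dependent) in IL-3-deficient medium; compounds plus TPO at EC50, 26 pM final; 24 hrs, 37 C; GpIIb-luciferase luminescence after 10 min RT detection.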

[19] = target: Muscarinic acetylcholine receptor M1 (Rattus norvegicus) (UniProt P08482); test: qHTS Assay for Antagonists of Acetylcholine Muscarinic M1 Receptor: Kinetic Measurement of Intracellular Calcium Response (AID 943);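 note: Fluo-4 calcium signal as peak divided by basal fluorescence over 4 min; nearly all actives have a fitted effect of over 75% in size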
Muscarinic acetylcholine receptor M1 (Rattus norvegicus), sequence (P08482 whole entry, looked up): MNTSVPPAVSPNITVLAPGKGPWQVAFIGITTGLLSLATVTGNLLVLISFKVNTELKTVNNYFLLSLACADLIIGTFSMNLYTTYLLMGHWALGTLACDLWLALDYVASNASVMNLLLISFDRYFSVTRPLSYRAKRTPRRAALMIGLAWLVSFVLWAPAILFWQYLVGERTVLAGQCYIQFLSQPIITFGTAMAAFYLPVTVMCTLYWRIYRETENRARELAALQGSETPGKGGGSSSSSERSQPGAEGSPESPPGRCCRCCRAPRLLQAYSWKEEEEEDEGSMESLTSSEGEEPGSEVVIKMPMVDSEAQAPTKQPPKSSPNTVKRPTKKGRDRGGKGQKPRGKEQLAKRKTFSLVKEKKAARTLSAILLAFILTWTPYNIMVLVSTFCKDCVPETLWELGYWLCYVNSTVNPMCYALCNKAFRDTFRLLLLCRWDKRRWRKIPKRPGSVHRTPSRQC
Summary of the method: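 Quantitative HTS in CHO-M1 (rat receptor) cells: 10 min compound exposure ahead of 100 nM carbachol, Fluo-4 fluorescence followed 4 min, value expressed as peak-to-basal ratio.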

[20] = target: Muscarinic acetylcholine receptor M1 (Rattus norvegicus) (UniProt P08482); test: qHTS Assay for Antagonists of Acetylcholine Muscarinic M1 Receptor: Measurement of IP-One Response (AID 944); note: nearly all actives have a fitted effect of over 75% in size
Summary of the method: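 Antagonism was measured as loss of carbachol-driven (EC80) IP1 accumulation in CHO cells carrying rat M1, using a homogeneous IP-One TR-FRET kit read at 620 and 665 nm.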

[21] = target: Pyruvate kinase (Leishmania mexicana) (UniProt Q27686); test: qHTS Validation Assay for Inhibitors of Leishmania Mexicana Pyruvate Kinase (AID 945);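 note: 0% = DMSO only neutral control wells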
Pyruvate kinase (Leishmania mexicana), sequence (Q27686 2-499 E452W): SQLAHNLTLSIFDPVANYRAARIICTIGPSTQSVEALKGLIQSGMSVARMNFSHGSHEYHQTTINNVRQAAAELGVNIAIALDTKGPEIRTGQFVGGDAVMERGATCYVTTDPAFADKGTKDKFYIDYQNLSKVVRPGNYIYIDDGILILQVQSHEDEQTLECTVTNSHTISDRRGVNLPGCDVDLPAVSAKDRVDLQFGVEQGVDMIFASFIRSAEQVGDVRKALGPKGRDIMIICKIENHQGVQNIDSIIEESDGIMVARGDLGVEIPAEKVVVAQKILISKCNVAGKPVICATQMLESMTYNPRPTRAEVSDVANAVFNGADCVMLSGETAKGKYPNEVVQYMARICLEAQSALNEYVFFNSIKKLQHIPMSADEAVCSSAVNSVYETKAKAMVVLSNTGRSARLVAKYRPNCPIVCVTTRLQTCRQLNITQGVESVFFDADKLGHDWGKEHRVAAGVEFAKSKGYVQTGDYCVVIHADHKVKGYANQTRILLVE
Summary of the method: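 Substrate mix (0.5 mM PEP, 0.1 mM ADP, 7 mM MgCl2, 50 mM KCl, pH 7.2 imidazole) received compound by pin tool, then 0.2 nM LmPYK E451W. After 1 h at room temperature, PKLight was added and luminescence measured.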

[22] = target: Pyruvate kinase PKM (Homo sapiens) (UniProt P14618); test: qHTS Assay for Activators of Human Muscle Pyruvate Kinase (AID 954; active = well fitted curve in the direction sought with a large enough effect, not every such curve was filed as active;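 note: 0% = uninhibited enzyme and -100% = no enzyme or full thiadiazolimine inhibition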)
Pyruvate kinase PKM (Homo sapiens), sequence (P14618 whole entry, looked up): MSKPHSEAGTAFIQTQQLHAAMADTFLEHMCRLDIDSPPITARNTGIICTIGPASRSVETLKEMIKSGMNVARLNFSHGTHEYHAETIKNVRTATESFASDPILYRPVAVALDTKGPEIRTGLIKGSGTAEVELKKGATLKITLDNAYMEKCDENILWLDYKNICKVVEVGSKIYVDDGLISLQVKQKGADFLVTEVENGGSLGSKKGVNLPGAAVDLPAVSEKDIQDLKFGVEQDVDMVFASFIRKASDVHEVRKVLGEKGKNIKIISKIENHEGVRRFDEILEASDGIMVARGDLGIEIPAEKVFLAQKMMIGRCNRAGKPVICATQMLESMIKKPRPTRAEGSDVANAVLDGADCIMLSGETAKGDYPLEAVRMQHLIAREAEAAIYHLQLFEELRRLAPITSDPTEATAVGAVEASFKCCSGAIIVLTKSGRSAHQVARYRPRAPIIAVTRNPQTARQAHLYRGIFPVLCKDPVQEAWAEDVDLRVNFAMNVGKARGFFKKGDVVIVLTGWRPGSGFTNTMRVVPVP
Summary of the method: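 A coupled luminescent readout tracked ATP made from ADP by purified PKM2. Final conditions included 0.1 nM enzyme, PEP and ADP at 0.5 and 0.1 mM, pH 7.2 imidazole buffer with BSA, and a one-hour room-temperature reaction.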

[23] = target: Alpha-galactosidase A (Homo sapiens) (UniProt P06280); test: Counterscreen for Glucocerebrosidase Inhibitors: qHTS Assay for Human alpha-Galactosidase at pH 4.5 (AID 992); note: 0% is about no effect
Alpha-galactosidase A (Homo sapiens), sequence (P06280 whole entry, looked up): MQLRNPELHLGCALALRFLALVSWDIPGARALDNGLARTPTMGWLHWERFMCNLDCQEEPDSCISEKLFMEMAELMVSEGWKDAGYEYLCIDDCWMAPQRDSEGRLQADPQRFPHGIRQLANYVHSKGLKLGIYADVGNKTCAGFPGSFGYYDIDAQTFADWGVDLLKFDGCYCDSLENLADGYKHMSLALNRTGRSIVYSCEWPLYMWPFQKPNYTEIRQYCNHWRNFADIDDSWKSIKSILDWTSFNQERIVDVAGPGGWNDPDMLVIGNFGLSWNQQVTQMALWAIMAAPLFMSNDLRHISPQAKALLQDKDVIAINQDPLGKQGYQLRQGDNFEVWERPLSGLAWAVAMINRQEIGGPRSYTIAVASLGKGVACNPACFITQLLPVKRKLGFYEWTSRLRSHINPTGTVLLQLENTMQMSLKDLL
Summary of the method: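 Citrate buffer pH 4.5, Tween-20 0.005%. Enzyme 2 nM, substrate 80 uM, 20 min RT. Stop pH 10. Fluorescence Ex 365/Em 440. AC50 by Hill fit.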

[24] = target: alpha-glucosidase (Oryza sativa, rice) (UniProt Q653V4); test: Counterscreen for Glucocerebrosidase Inhibitors: qHTS Assay for Rice alpha-Glucosidase at pH 5.0 (AID 997);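 note: 0% = full activity with enzyme and -100% = basal without enzyme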
Summary of the method: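 Endpoint fluorogenic assay at pH 5.0: compounds (0.7 nM to 77 uM) titrated against 4 nM rice enzyme and 400 uM 4-MU-alpha-glucoside for 20 min at room temperature; NaOH/glycine stop, read ex 365/em 440 nm, Hill-fitted AC50.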

[25] = qHTS Assay for Lipid Storage Modulators (AID 1519; calls by dose curve); conditions: Drosophila S3 cells, BODIPY lipid droplet/cell ratio, laser cytometry, cells loaded with oleic acid
Summary of the method: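 Cells seeded at 5,000 per well were treated with compounds over a concentration series and loaded with oleic acid (400 uM, as added). Lipid droplet fluorescence (488 nm excitation, 500-530 nm channel) was read by laser-scanning cytometry and normalized to 20 uM Triacsin C.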

[26] = Stat Signaling Pathway (AID 446; active = well fitted curve in either direction with a large enough effect, not every such curve was filed as active); conditions: ME-180 (cervical carcinoma) SIE beta-lactamase reporter, IL-6 stimulated, 5 h
Summary of the method: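 Compound effects on IL-6-induced STAT reporter activity were measured in ME-180 cells. After overnight culture, cells were co-treated with 40 pM IL-6 for 5 hrs before beta-lactamase substrate loading at room temperature.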

[27] = measured here: cell count channel max response
[28] = measured here: lipid channel max response

COc1ccc(C2Sc3ccccc3N(CCN(C)C)C(=O)[C@@H]2OC(C)=O)cc1 (stereo partly specified)
inactive: Potency [1] | Potency [2]
31.6 µM (active) and inactive: Potency [3]

C=C[C@H]1CN2CCC1C[C@@H]2C(O)c1ccnc2ccc(OC)cc12 (stereo partly specified)
39.8 µM (active) and inactive: Potency [3]
inactive: Potency [1] | Potency [2] | Potency [4]

N=C(CC(O)COc1ccccc1-c1ccccc1)N1CCCCC1 (stereo unspecified)
inactive: Potency [1] | Potency [3]

COc1cc(N)c(Cl)cc1C(=O)N[C@H]1CCN(CCCOc2ccc(F)cc2)C[C@@H]1OC
inactive: Potency [6] > 46 µM | Potency [7] > 46 µM | Potency [8] | Potency [11] | Potency [12] | Potency [1] | Potency [2]
active: Potency [5] 25.1 µM | Potency [9] 1 µM | Potency [10] 0.794 µM

C[C@]12CC3CC(N)(C1)C[C@@](C)(C3)C2
inactive: activity change, negative = inhibition [13] 19.1% | Potency [5] | activity change, negative = inhibition ([14]; at 38 µM (top of the series)) -5.02% | Potency [6] > 46 µM | Potency [7] > 46 µM | Potency [8] | Potency [15] | outcome [16] | Potency [18] | Potency [19] | Potency [20] | Potency [21] | outcome [22] | outcome [23] | outcome [24] | activity change, negative = inhibition ([25]; at 57.5 µM (top of the series)) -0.0594% | Potency [12] | Potency [1] | Potency [2]
-26.5%: max response [25, 28]
-24.5%: max response [25, 27]
active: Potency [17] 0.316 µM

O=C1N=C(O)CN1/N=C\c1ccc(-c2ccc([N+](=O)[O-])cc2)o1
3.82%: max response [25, 27]
7.61%: max response [25, 28]
inactive: activity change, negative = inhibition ([14]; at 17.2 µM (top of the series)) 4.77% | activity change, negative = inhibition ([14]; at 38 µM (top of the series)) -3.36% | activity, negative = inhibition ([26]; at 17.2 µM (top of the series)) 9.37% | activity, negative = inhibition ([26]; at 38 µM (top of the series)) -4.41% | Potency [6] > 46 µM and > 20.6 µM | Potency [7] > 46 µM and > 20.6 µM | Potency [18] | Potency [19] | Potency [20] | Potency [21] | outcome [22] | outcome [23] | outcome [24] | activity change, negative = inhibition ([25]; at 25.7 µM (top of the series)) 3.41% | Potency [11] | Potency [12] | Potency [1] | Potency [2]
